Data taken from PubChem BioAssay (NCI).
The panel holds about 83,000 compounds, 20% with a hit somewhere; the sample as a whole holds those more often.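 Growth was measured after 48 h exposure to one concentration of compound in 96-well plates. Values under 10 count as active.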 Unmarked numbers belong to inactive results. The source made the active and inactive calls.

What follows are compounds tested on HL-60(TB) leukemia (assay: NCI-60 one-dose screen, 48 h (100 = growth as untreated, 0 = no growth, -100 = all killed)). Conditions: 10 µM unless noted.
With `CCN(CC)CCCCCCCNc1c2ccc(Cl)cc2nc2ccc(OC)cc12` the growth was -46.9% (active).
`CC1(C)N=C(N)N=C(N)N1c1ccc(OCC(=O)Nc2ccccc2)c(Cl)c1` gave a growth of 13.8%.
`COc1cc(OC)c2sc(-c3ccc(-n4cncc4-c4ccc(N)cc4)cc3)nc2c1` showed a growth of 52.6%.
`CC(=O)Nc1c(C(=O)Nc2ccccc2)sc2nc3c(cc12)C(OC(C)=O)CCC3` (stereo not given) gave a growth of 18.6%.
With `NC(=O)N1CCOCC1` the growth was 93.5%.
`CCOC(=O)c1cnc2c(cnn2CC)c1NN=C(C)C` was tested, and the growth was 74.4%.
With `CC/C=C\C/C=C\C[C@H](O)C/C=C1/C(=O)C=C[C@@H]1C/C=C\CCCC(=O)O` the growth was 32.6%.
With `CCCOC(=O)C1(O)CCCC1` the growth was 107%.
Work on `CC(C)n1cc2c(N)ncnc2n1` yielded a growth of 101%.
In the case of `Cc1nc2sccn2c1-c1csc(Nc2ccccc2Cl)n1`, the growth is reported as 19.2%.
For `C[C@@H](C(=O)O)c1ccc2c3cc(Cl)ccc3n(Cc3cc(=O)oc4ccc(Cl)cc34)c2c1`, the growth was 89.9%.
For `C=CC(=O)N1CC2(CC(n3nc(-c4ccc(Oc5ccccc5)cc4)c4c(N)ncnc43)C2)C1`, the growth was 62.3%.
`COc1ccc(Sc2[nH]c(C=O)c3ccccc23)cc1` was tested, and the growth was 14.7%.
Compound `CCOc1ccc(Br)cc1/C=C(\C#N)c1ccc([N+](=O)[O-])cc1` has a growth of 91.6%.
For `CCc1cccc2c1S/C(=C/c1ccc(OC)cc1)C2=O`, the growth was 5.21% (active).
Compound `OCCNCCNC(Cc1ccc(Cl)cc1)c1ccccc1` (stereo not given) has a growth of 76.4%.
`C#C[C@]1(O)CC[C@H]2[C@@H]3CC=C4c5sc(-c6ccccc6)nc5CC[C@]4(C)[C@H]3CC[C@@]21C` showed a growth of 74.2%.
In the case of `COc1ccc(Cn2cc3c(c2-c2cc(OC)c(OC)c(OC)c2)CCc2cnoc2-3)cc1N`, the growth is reported as 5.54% (active).
Compound `CN1C(=O)NC(c2ccc3c(c2)OCO3)C=C1c1ccccc1` (stereo not given) has a growth of 99%.
`CCCCn1c(-c2ccc(C(=O)O/N=C(\N)c3ccc(OC)cc3)cc2)nc(-c2ccccc2)c1-c1ccccc1` was tested, and the growth was -62.5% (active).
`CCCCNCCCCCNc1cc(OC)cc2cccnc12` gave a growth of 67.5%.
`Cn1cc(-c2nnc(-c3ccccc3)s2)c2cc(Br)cnc21` was tested, and the growth was 103%.
In the case of `C=C(C)C1CC(O)C2(C)CCCC3C2C1CC(C)C3(C)CC/C(C)=C/C(O)C1CCC(=O)c2c(OC)cc(OC)cc21` (stereo not given), the growth is reported as 22.4%.
`C[n+]1c(-c2ccccc2)c2cc(N)ccc2c2ccccc21` showed a growth of 59.4%.
In the case of `CCCCC[C@H]1C/C=C2/C(=O)C=C[C@@H]2C/C=C\CCCC(=O)O[C@@H](CCCCC)C/C=C2/C(=O)C=C[C@@H]2C/C=C\CCCC(=O)O1`, the growth is reported as -47.6% (active).
In the case of `O=C(O)c1ccc(Cl)cc1Nc1ccc(F)cc1`, the growth is reported as 90.2%.
With `Cc1nc2cc(Nc3nc(Nc4ccc(F)cc4)nc(N4CCN(C)CC4)n3)ccc2n1Cc1ccccc1` the growth was -56.9% (active).
`Cc1cc(C)c(S(=O)(=O)/N=c2/n(-c3ccccc3)nc3n2CCN3C2=NCCN2)c(C)c1` was tested, and the growth was 82.8%.
`NNC(=O)NO` gave a growth of 94.4%.
Compound `CCC(C)(O)Cc1ccc(Cl)cc1` (stereo not given) has a growth of 96%.
For `CCOC(=O)c1cnn(CC(O)CC)c1NC(=O)NCc1ccccc1C(F)(F)F` (stereo not given), the growth was 76.4%.
`CC[C@H](Nc1nc(N)nc(C)c1C#N)c1nc2cccc(NCc3ccc(C(=O)NO)cc3)c2c(=O)n1-c1ccccc1` was tested, and the growth was 2.45% (active).
With `O=C(/C=C/c1ccc(Cl)cc1)c1ccc(-n2cc(CN3CCN(c4cc5c(cc4F)c(=O)c(C(=O)O)cn5C4CC4)CC3)nn2)cc1` the growth was 99%.
With `O=C(CBr)CN1C(=O)c2ccccc2C1=O` the growth was 103%.
In the case of `O=C(CCN1C(=O)c2ccccc2C1=O)Nc1ccc(Cl)cc1`, the growth is reported as 105%.
`CCCCNc1nnc2n(Cc3ccccc3)c(=O)c3c4c(sc3n12)CCCC4` was tested, and the growth was 90.5%.
With `C=COC(=O)C(C)(C)C` the growth was 98.9%.
Work on `COC1=C(OC)C(=O)C(OC)=C(OC)C1=O` yielded a growth of 102%.
For `CN1CCc2nc3sc(C(N)=O)c(N)c3c(-c3cccs3)c2C1`, the growth was 7.35% (active).
`Cc1cc(N2CCOCC2)nc(N(CCCNc2ccnc3cc(Cl)ccc23)Cc2ccc3c(c2)OCO3)n1` was tested, and the growth was -60.9% (active).
